Compound activity from PubChem BioAssay.
Hits are enriched below; roughly 6.7% of the tested compounds scored in any of these assays.
C diff HTS: blocks growth of Clostridium difficile; 86,000 tested, 0.25% active; growth activity, negative = inhibition, % at 16 µg/mL (by protocol); Clostridium difficile clinical isolate growth, OD600, 24 h; active compounds read low; AID 1259249;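 active = mean growth activity at or below -80% and every replicate also at or below -80%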;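 note: 0% = DMSO wells and -100% = levofloxacin 16 µg/mL wells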
Pf Dd2 inh: inhibitors of Plasmodium falciparum Dd2 growth; P. falciparum Dd2 growth, SYBR Green, 72 h; active compounds read low; activity change, % at 10 µM; 94,000 tested, 2.3% active; in the data active = activity change below about -80%
T cruzi growth-1: T. cruzi proliferation inhibition. T. cruzi beta-gal in NIH3T3, GalScreen luminescence, 90 h. inhibition, % at 8.34 µM. 77,000 tested, 5.9% active;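 active = mean inhibition above about 93%, with at least 55% of replicates each passing it, limit read from the data, passing the limit was not always enough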
T cruzi growth-2: Trypanosoma cruzi proliferation inhibition | shares compounds with T cruzi growth-1 | T. cruzi beta-gal in NIH3T3, GalScreen luminescence, 90 h | inhibition, % at 8.35 µM | 5,600 tested, 72% active;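 active = mean replicate inhibition above about 95% and at least 55% of replicates individually reaching it, limit read from the data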
T cruzi growth-3: inhibitors of T. cruzi proliferation | AID 651740 | shares compounds with T cruzi growth-1 | T. cruzi beta-gal in NIH3T3, GalScreen luminescence, 90 h | 5,600 tested, 21% active | inhibition, % at 2.09 µM;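 active = mean inhibition above about 95%, with at least 55% of replicates also reaching it, limit read from the data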;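 note: plate controls were neutral control median for no effect and positive control median for full effect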
NIH3T3 tox: NIH/3T3 (mouse) viability loss. shares compounds with T cruzi growth-1. NIH/3T3 viability, CellTiter-Glo ATP luminescence, 90 h. cytotoxicity (signal decrease), % at 8.35 µM. 5,600 tested, 14% active. AID 651742;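 active = mean signal decrease across replicates above about 35% based on untreated-well scatter, with enough replicates individually passing, limit read from the data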;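 note: 0% = median of neutral control wells and 100% = median of positive control wells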
NIH3T3 tox 2: kills mouse NIH/3T3 fibroblasts; shares compounds with T cruzi growth-1; NIH/3T3 viability, CellTiter-Glo ATP luminescence, 90 h; inhibition, % at 24.9 µM; 5,600 tested, 56% active; AID 651744;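 active = mean loss of cell viability signal at or above a set limit, and enough replicates individually reaching it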;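 note: 0% = median of neutral control wells and 100% = median of positive control wells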
The depositor's hits bear a star; ? = inconclusive; · = not tested or not shown.

SMILES | C diff HTS | Pf Dd2 inh | T cruzi growth-1 | T cruzi growth-2 | T cruzi growth-3 | NIH3T3 tox | NIH3T3 tox 2
C[C@H]1CN([C@@H](C)CO)S(=O)(=O)c2ccc(C#CC3CC3)cc2O[C@@H]1CN(C)C(=O)c1ccccc1 | -7 | -51 | 99* | 101* | 76 | 10 | ?
C[C@H](CO)N1C[C@H](C)[C@H](CN(C)S(=O)(=O)c2ccc(Cl)cc2)OCc2cnnn2CCCC1=O | 6 | -12 | ? | -13 | -14 | -6 | 15
C[C@@H]1CN([C@H](C)CO)S(=O)(=O)c2ccc(C#CC3CC3)cc2O[C@@H]1CN(C)C(=O)c1cccc(F)c1 | 12 | -10 | · | · | · | · | ·
C[C@H]1CN([C@@H](C)CO)C(=O)c2cc(-c3ccc(C#N)cc3)cnc2O[C@@H]1CN(C)C(=O)CN(C)C | -1 | 31 | 26 | · | · | · | ·
CC(C)NC(=O)N(C)C[C@@H]1Oc2ccc(NC(=O)Cn3cnnn3)cc2C(=O)N([C@@H](C)CO)C[C@@H]1C | · | 30 | -7 | · | · | · | ·
COc1ccc(S(=O)(=O)Nc2ccc3c(c2)C(=O)N([C@@H](C)CO)C[C@@H](C)[C@H](CN(C)C(=O)Nc2cccc4ccccc24)OCCCC[C@H](C)O3)cc1 | -7 | -71 | 61 | · | · | · | ·
COCC(=O)N(C)C[C@H]1Oc2cc(C3=CCCCC3)ccc2S(=O)(=O)N([C@@H](C)CO)C[C@H]1C | -5 | 42 | 20 | · | · | · | ·
C/C=C/c1ccc2c(c1)O[C@@H](CN(C)C(=O)Nc1ccc(C(F)(F)F)cc1)[C@H](C)CN([C@@H](C)CO)S2(=O)=O | 12 | 5 | 108* | 97* | ? | 26 | 102*
CN1C(=O)c2cc(NC(=O)c3cccs3)ccc2OC[C@H]2O[C@@H](CC(=O)NCC(F)(F)F)CC[C@@H]21 | -3 | -11 | -10 | · | · | · | ·
CS(=O)(=O)N1CCCCN2[C@@H](CO)[C@H](c3ccc(C#Cc4ccccn4)cc3)[C@@H]2C1 | 2 | -39 | ? | 108* | 47 | -7 | 13
CNC(=O)C[C@@H]1CC[C@H]2[C@H](COc3ccc(NC(=O)Nc4cccc(F)c4)cc3C(=O)N2C)O1 | 5 | -1 | 19 | · | · | · | ·
CN(C)C(=O)c1ccc(-c2ccc([C@H]3[C@H]4CN(C(=O)C5CCCC5)CCCCN4[C@H]3CO)cc2)cc1 | -6 | -33 | 32 | · | · | · | ·
C[C@@H]1CN([C@@H](C)CO)C(=O)c2cc(NC(=O)Nc3cccc4ccccc34)ccc2O[C@@H](C)CCCCO[C@@H]1CN(C)Cc1ccccc1 | 7 | -61 | 116* | 110* | 101* | 27 | ?
C[C@@H]1CN([C@H](C)CO)C(=O)c2cccc(NS(=O)(=O)c3cn(C)cn3)c2O[C@H]1CN(C)CC1CCCCC1 | 3 | 16 | 102* | -15 | 11 | -10 | -5
Cc1ccc(S(=O)(=O)N(C)C[C@@H]2Oc3ncc(C#CCC(C)C)cc3C(=O)N([C@H](C)CO)C[C@@H]2C)cc1 | -11 | -43 | 105* | 105* | 61 | 23 | 64*
C[C@H](CO)N1C[C@H](C)[C@@H](CN(C)C(=O)c2cccc(F)c2)Oc2cc(C#CC3CC3)ccc2S1(=O)=O | -7 | 29 | · | · | · | · | ·
C[C@H](CO)N1C[C@H](C)[C@H](CN(C)Cc2ccccn2)Oc2cc(-c3ccncc3)ccc2S1(=O)=O | 1 | -14 | 106* | 89 | 84 | 10 | 28
CC(=O)N1[C@@H]2c3ccc(C4=CCCC4)c(=O)n3C[C@H]1[C@H](CO)[C@H]2C(=O)NCc1ccccc1 | 0 | 13 | 5 | · | · | · | ·
C[C@@H]1CN([C@@H](C)CO)S(=O)(=O)c2ccc(C#CCN(C)C)cc2O[C@@H]1CN(C)Cc1ccc(F)cc1 | -1 | -54 | 61 | · | · | · | ·
COc1ccccc1CNC(=O)C[C@H]1CC[C@@H]2[C@H](COC[C@H](O)CN2C(=O)Nc2ccc(F)cc2)O1 | 5 | 15 | -29 | · | · | · | ·
C[C@@H]1CN([C@H](C)CO)C(=O)c2cc(NS(=O)(=O)c3ccccc3)ccc2O[C@@H](C)CCCCO[C@@H]1CN(C)C(=O)NC1CCCCC1 | 9 | -66 | 90 | · | · | · | ·
